Laboratory results published in PubChem BioAssay.
Unmarked numbers belong to inactive results. For some assays here: Entries with a potency or affinity are not part of this list. Calls of active or inactive are those of the source.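 How the source made its calls, unless noted: active means thallium flux through the channel raised or lowered by more than 3 SD from vehicle-only wells, actives on both sides; inactive means the rest.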

Assays:
[1] = antimalarial activity against Dd2 strain (AID 2302;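 active means growth inhibition above 50% at the single 2 µM test dose, taken to imply half-maximal potency below 2 µM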;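 further: 0% = DMSO untreated growth and 100% = chloroquine plus artemisinin killed control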); settings: P. falciparum Dd2 in RBCs, LDH growth readout, 72 h; at 2 µM; active compounds read high
[2] = human hepatoma cell viability loss – ATP luminescence, cytotoxicity control for P. falciparum antimalarial project, primary screen (AID 2303;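 active means inhibition above 50%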;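 further: 0% = DMSO wells and 100% = digitonin-killed cells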); settings: HepG2 viability, 24-48 h, at 10 µM, active compounds read high
[3] = biological target: L-lactate dehydrogenase (Plasmodium falciparum (isolate CDC / Honduras)) (UniProt Q27743); test: PfLDH activity inhibition – cell lysate, 3D7 strain, counter-screen for P. falciparum growth inhibition project (AID 2304; call rule not given here;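 further: 0% = vehicle and 100% = reference inhibitor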); settings: P. falciparum 3D7 crude extract, LDH APAD/NBT absorbance; at 2 µM; active compounds read high
[4] = inhibition of 3D7 malaria parasite growth – strain 3D7 (AID 2306; call rule not given here;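 further: 0% = DMSO wells and 100% = chloroquine plus artemisinin control wells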); settings: P. falciparum 3D7 erythrocytic growth, LDH absorbance, 72 h; at 2 µM; active compounds read high
[5] = biological target: Protein kinase 7 (PK7), Plasmodium falciparum 3D7 (PF3D7_0213400) (UniProt Q7YTF7); test: inhibition of Plasmodium PK7 catalytic activity – biochemical, TCAMS antimalarial set, Kinase-Glo luminescence (AID 1159587; call rule not given here); settings: recombinant PfPK7, Kinase-Glo ATP depletion luminescence
[6] = tested on: F380Y; test: BK channel mutant inhibitors and activators – cell-based, U2OS BacMam, thallium flux, beta subunits, selectivity assay, profiling panel (AID 1259406); settings: U2OS BacMam BK variants, at 30 µM;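 further: initial slope of Thallos dye fluorescence rise after thallium is added; log ratio against the mean of 0.3% DMSO vehicle wells on the same plate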
[7] = tested on: F380Y/beta1; test: as above; settings: U2OS BacMam BK variants, at 30 µM
[8] = tested on: F380Y/beta2Delta; test: as above; settings: U2OS BacMam BK variants, at 30 µM
[9] = tested on: F380Y/beta4; test: as above; settings: U2OS BacMam BK variants, at 30 µM
[10] = biological target: Calcium-activated potassium channel subunit alpha-1 (Homo sapiens) + Leucine-rich repeat-containing protein 26 (Homo sapiens) (UniProt Q12791+Q2I0M4); test: as above; settings: U2OS BacMam BK variants, F380Y/Slo1WT/gamma1, at 30 µM
[11] = tested on: R275C; test: as above; settings: U2OS BacMam BK variants, at 30 µM
[12] = tested on: R275C/beta1; test: as above; settings: U2OS BacMam BK variants, at 30 µM
[13] = tested on: R275C/beta2Delta; test: as above; settings: U2OS BacMam BK variants, at 30 µM
[14] = tested on: R275C/beta4; test: as above; settings: U2OS BacMam BK variants, at 30 µM
[15] = tested on: R275C/Slo1WT/beta2; test: as above; settings: U2OS BacMam BK variants, at 30 µM
[16] = biological target: Calcium-dependent protein kinase 4 (Plasmodium falciparum (isolate 3D7)) (UniProt Q8IBS5); test: PfCDPK4 kinase inhibitors, biochemical, TCAMS library (AID 1159588; cut-off not given, nearly all actives have IC50 up to about 0.91 µM); settings: recombinant PfCDPK4, Kinase-Glo ATP depletion luminescence
Sequence of Calcium-dependent protein kinase 4 (Plasmodium falciparum (isolate 3D7)) (Q8IBS5 whole entry, looked up): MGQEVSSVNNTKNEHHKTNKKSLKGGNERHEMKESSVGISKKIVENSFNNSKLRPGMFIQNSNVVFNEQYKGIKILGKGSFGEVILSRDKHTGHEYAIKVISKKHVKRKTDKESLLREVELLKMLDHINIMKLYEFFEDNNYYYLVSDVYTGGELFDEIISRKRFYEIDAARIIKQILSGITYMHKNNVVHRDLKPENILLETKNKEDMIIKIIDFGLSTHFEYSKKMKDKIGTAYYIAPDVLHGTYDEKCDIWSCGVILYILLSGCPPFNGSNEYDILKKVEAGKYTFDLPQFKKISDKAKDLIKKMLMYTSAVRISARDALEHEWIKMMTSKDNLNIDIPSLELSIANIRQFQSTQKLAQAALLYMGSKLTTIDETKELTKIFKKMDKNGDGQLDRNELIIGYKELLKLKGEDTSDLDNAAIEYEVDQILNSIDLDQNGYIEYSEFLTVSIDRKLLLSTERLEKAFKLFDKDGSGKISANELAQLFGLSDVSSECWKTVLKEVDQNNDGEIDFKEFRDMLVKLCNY

Sequence of Calcium-activated potassium channel subunit alpha-1 (Homo sapiens) + Leucine-rich repeat-containing protein 26 (Homo sapiens) (Q2I0M4 whole entry, looked up, one chain of several): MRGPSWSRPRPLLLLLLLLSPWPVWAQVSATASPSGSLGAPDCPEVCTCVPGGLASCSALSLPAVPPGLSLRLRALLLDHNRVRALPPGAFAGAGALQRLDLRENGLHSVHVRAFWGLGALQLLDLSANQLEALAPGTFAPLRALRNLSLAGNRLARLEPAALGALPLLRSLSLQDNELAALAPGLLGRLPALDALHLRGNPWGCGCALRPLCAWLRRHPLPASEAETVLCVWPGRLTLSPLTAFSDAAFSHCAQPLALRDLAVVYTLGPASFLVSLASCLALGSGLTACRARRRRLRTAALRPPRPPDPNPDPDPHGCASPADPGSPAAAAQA
Sequence of L-lactate dehydrogenase (Plasmodium falciparum (isolate CDC / Honduras)) (Q27743 whole entry, looked up): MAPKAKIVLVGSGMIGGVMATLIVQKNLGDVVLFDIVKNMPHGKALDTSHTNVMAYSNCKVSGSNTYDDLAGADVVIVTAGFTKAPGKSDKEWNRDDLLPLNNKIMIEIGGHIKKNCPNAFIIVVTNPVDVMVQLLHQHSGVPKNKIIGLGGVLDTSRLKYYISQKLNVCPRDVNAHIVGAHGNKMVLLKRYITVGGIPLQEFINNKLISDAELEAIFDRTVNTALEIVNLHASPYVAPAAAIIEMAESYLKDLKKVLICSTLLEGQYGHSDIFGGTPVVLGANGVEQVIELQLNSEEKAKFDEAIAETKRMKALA
Sequence of Protein kinase 7 (PK7), Plasmodium falciparum 3D7 (PF3D7_0213400) (Q7YTF7 1-343): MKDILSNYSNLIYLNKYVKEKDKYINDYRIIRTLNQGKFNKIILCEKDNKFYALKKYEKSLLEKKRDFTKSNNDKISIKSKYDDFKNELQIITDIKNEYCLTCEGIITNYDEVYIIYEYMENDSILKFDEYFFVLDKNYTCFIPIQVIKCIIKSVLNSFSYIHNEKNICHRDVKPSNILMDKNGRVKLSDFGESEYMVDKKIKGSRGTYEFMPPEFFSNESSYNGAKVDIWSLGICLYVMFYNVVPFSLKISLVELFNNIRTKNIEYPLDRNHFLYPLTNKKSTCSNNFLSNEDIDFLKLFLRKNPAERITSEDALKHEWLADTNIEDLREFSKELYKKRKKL

SMILES	growth inhibition [1]	inhibition [2]	inhibition [3] [%]	growth inhibition [4]	outcome [5]	log fold change Tl+ flux [6]	log fold change Tl+ flux [7]	log fold change Tl+ flux [8]	log fold change Tl+ flux [9]	log fold change Tl+ flux [10]	log fold change Tl+ flux [11]	log fold change Tl+ flux [12]	log fold change Tl+ flux [13]	log fold change Tl+ flux [14]	log fold change Tl+ flux [15]	outcome [16]
CC(c1cccc(Nc2nccc(-c3c(-c4cccc(NC(=O)c5c(F)cccc5F)c4)nn4ncccc34)n2)c1)S(C)(=O)=O (stereo unspecified)	98% (active)	79% (active)	4	98% (active)	inactive	–	–	–	–	–	–	–	–	–	–	–
Fc1ccc(CCc2ccc(F)cc2)cc1	–	–	–	–	–	-9.9e-05	-0.0289	0.0449	0.0131	0.0118	0.0179	0.0162	0.0454	0.0168	-0.0303	–
CCc1nc2ccccc2nc1N1CCN(S(=O)(=O)c2ccc(Cl)cc2)CC1	–	–	–	–	–	-0.00553	-0.0118	-0.00426	-0.00719	-1.3e-05	0.0269	0.0201	-0.0214	0.00696	-0.0158	–
N#CC(CCC(=O)O)(CCC(=O)O)S(=O)(=O)c1ccccc1	–	–	–	–	–	0.0317	0.000152	-0.0465	-0.00447	0.0235	0.0374	0.0216	0.0211	-0.014	0.0459	–
CSc1nc(C)nc(Sc2cccc(C(F)(F)F)c2)c1C#N	–	–	–	–	–	-0.0573	0.0287	0.00499	0.0691	0.0378	-0.0292	-0.00668	-0.023	0.00747	0.00901	–
CS(=O)(=O)Cc1ccc(Nc2nccc(-c3c(-c4cccc(NC(=O)c5c(F)cccc5F)c4)nn4ccccc34)n2)cc1	75% (active)	78% (active)	0	99% (active)	inactive	–	–	–	–	–	–	–	–	–	–	–
CS(=O)(=O)Cc1ccc(Nc2nccc(-c3c(-c4cccc(NC(=O)C5CCCCC5)c4)nn4ncccc34)n2)cc1	99% (active)	31%	0	98% (active)	inactive	–	–	–	–	–	–	–	–	–	–	–
NNC(=O)Cc1csc2nc(-c3ccccc3)nn12	–	–	–	–	–	0.0124	0.00927	0.017	0.00133	-0.0179	0.0143	0.0323	0.0113	0.0106	0.0322	–
CS(=O)(=NS(=O)(=O)c1ccc(OC(F)(F)F)cc1)c1ccccc1 (stereo unspecified)	–	–	–	–	–	0.0244	-0.0162	0.018	-0.00984	0.0614	0.00979	-0.0151	0.00446	0.0404	0.0068	–
O=C1CSC(=S)N1N=Cc1cccnc1	–	–	–	–	–	0.0409	0.00585	0.0225	0.0146	0.0179	0.0256	-0.0433	0.0173	0.00843	-0.022	–
NC(=O)c1ccccc1Nc1nc(Nc2cccc(N3CCN(CCO)CC3)c2)ncc1Cl	98% (active)	93% (active)	1	95% (active)	inactive	–	–	–	–	–	–	–	–	–	–	inactive
O=C(c1ncoc1-c1ccccc1)N(Cc1ccccn1)Cc1ccccn1	–	–	–	–	–	0.0015	0.0293	-0.0298	0.051	-0.0237	-0.0056	0.0298	0.0379	0.0394	0.033	–
O=C(Nc1cccc(-c2nn3ccccc3c2-c2ccnc(Nc3ccc(NCCCN4CCOCC4)c(F)c3)n2)c1)c1c(F)cccc1F	97% (active)	86% (active)	0	100% (active)	inactive	–	–	–	–	–	–	–	–	–	–	–
O=C(NC(=O)N1CCCCC1)c1cc(Br)cc(Br)c1	–	–	–	–	–	-0.337 (active)	-0.109 (active)	-0.277 (active)	-0.0283	-0.127 (active)	-0.145 (active)	-0.0155	-0.0701	-0.0253	-0.0054	–
CCc1[nH]c(=S)[nH]c(=O)c1C#N	–	–	–	–	–	-0.0598	0.0419	0.0255	0.0765	0.0111	0.0263	-0.0177	0.00491	0.0228	0.0561	–
N#Cc1c(F)cccc1NC1CCN(Cc2ccccc2)CC1	–	–	–	–	–	-0.0529	-0.0783	-0.0626	-0.103 (active)	-0.0887	-0.0649	-0.0261	-0.0118	-0.0356	-0.0644	–

SMILES	growth inhibition [1]	inhibition [2]	inhibition [3] [%]	growth inhibition [4]	outcome [5]	log fold change Tl+ flux [6]	log fold change Tl+ flux [7]	log fold change Tl+ flux [8]	log fold change Tl+ flux [9]	log fold change Tl+ flux [10]	log fold change Tl+ flux [11]	log fold change Tl+ flux [12]	log fold change Tl+ flux [13]	log fold change Tl+ flux [14]	log fold change Tl+ flux [15]	outcome [16]
CNC(=O)c1ccccc1Nc1nc(Nc2ccc(CCN3CCN(C)CC3)cc2)ncc1Cl	98% (active)	76% (active)	5	97% (active)	inactive	–	–	–	–	–	–	–	–	–	–	–
O=C(NC(=O)C12CC3CC(CC(C3)C1)C2)Nc1ccc(Cl)cc1	–	–	–	–	–	0.00432	-0.0267	-0.0384	-0.0415	0.0168	-0.00652	-0.0129	-0.0163	0.0337	-0.0195	–
O=C(c1ccccc1)c1ccc2c(c1)Cc1ccccc1-2	–	–	–	–	–	0.00926	-0.00651	0.0385	-0.103 (active)	-0.0649	-0.0862 (active)	-0.0486	-0.00396	0.00762	-0.0152	–
COc1cccc(CC(=O)NC2CCN(c3nccc(C(F)(F)F)n3)CC2)c1	–	–	–	–	–	-0.0079	-0.0102	0.00797	-0.0197	-0.0334	-0.0558	-0.0259	-0.00912	0.0415	0.0233	–
CC1=NC2SC=C(c3ccccc3Cl)N2C(=O)C1 (stereo unspecified)	–	–	–	–	–	-0.0123	0.0244	-0.0252	0.00331	-0.0675	-0.0205	0.0259	-0.0444	0.037	0.0321	–
CN1CCN(c2ccc(Nc3ncc(C#N)c(Nc4ccccc4C(N)=O)n3)cc2)CC1	93% (active)	43%	-1	92% (active)	inactive	–	–	–	–	–	–	–	–	–	–	–
CSc1cc(C(C)(C)C)[nH]n1	–	–	–	–	–	-0.125 (active)	-0.0178	-0.218 (active)	-0.423 (active)	0.0568	0.0547	0.173 (active)	-0.014	0.047	0.0223	–
CCOC(=O)c1ccc(-n2sccc2=O)cc1	–	–	–	–	–	-0.0987	0.078	-0.0422	-0.0664	0.0683	0.0277	0.179 (active)	0.113 (active)	0.141 (active)	0.0482	–
Cc1cc(Nc2ncc(C#N)c(Nc3ccccc3C(N)=O)n2)ccc1N1CCN(C)CC1	94% (active)	99% (active)	0	94% (active)	inactive	–	–	–	–	–	–	–	–	–	–	–
O=C(Nc1ccc(OC(F)(F)F)cc1)OC1CN(C(c2ccccc2)c2ccccc2)C1	–	–	–	–	–	-0.0399	-0.0331	-0.0434	-0.154 (active)	-0.134 (active)	-0.0449	0.0012	-0.0123	0.0956 (active)	-0.0244	–
Cc1nn(S(=O)(=O)c2ccccc2)c(C)c1Oc1ccc(Cl)cc1	–	–	–	–	–	-0.154 (active)	-0.178 (active)	-0.15 (active)	-0.668 (active)	-0.342 (active)	-0.199 (active)	-0.214 (active)	-0.0399	-0.114 (active)	-0.0715	–
COc1ccc(C(=O)NNC(=O)c2c(OC)cc(C(F)(F)F)cc2C(F)(F)F)cc1	–	–	–	–	–	0.044	0.017	-0.00926	0.0361	0.00672	0.0148	0.0608	0.00715	0.021	0.015	–
CS(=O)(=O)Cc1ccc(Nc2nccc(-c3c(-c4cccc(C(=O)Nc5c(F)cccc5F)c4)nn4ccccc34)n2)cc1	92% (active)	85% (active)	-1	96% (active)	inactive	–	–	–	–	–	–	–	–	–	–	–
CCCCCCCCCCCCSC(=S)NCC1CCCO1 (stereo unspecified)	–	–	–	–	–	0.0353	0.0262	0.0128	0.0306	0.0128	-0.00711	-0.0124	0.0322	-0.00355	-0.00192	–
Cc1ccc(I)cc1[N+](=O)[O-]	–	–	–	–	–	0.00211	-0.0212	0.0224	-0.0253	0.0293	0.0178	0.00943	-0.016	0.00957	-0.00671	–
